Test results from PubChem BioAssay AID602252 (Broad Institute, 2012).
The campaign covered roughly 300,000 compounds. About 2,700 (0.9%) were called active. The full list was thinned out, with actives kept by preference. Unmarked numbers belong to inactive results.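 Rule for the calls: active = mean inhibition of at least 30% with at least half of replicates also reaching 30%; inconclusive = no clear call, values can overlap the other calls; inactive = the rest.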

These molecules were tested against Golgi-associated PDZ and coiled-coil motif-containing protein (Homo sapiens) (UniProt Q9HD26) (assay: untagged CAL PDZ binding inhibitors, primary screen, biochemical, fluorescence polarization, HTS (AID 602252;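 note: 0% = DMSO neutral control and 100% = excess unlabeled competitor peptide PRC23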)). Settings: purified CAL PDZ, TMR-peptide fluorescence polarization, 1 h; at 24.9 µM; hits give high values.

Compound	inhibition
Cc1cccc(CC2(O)C(=O)Nc3ccccc32)n1 (centres undefined)	3.12%
CCOC(=O)C1CCCN(C(=O)C2CCN(S(=O)(=O)c3ccc(Cl)c(C(F)(F)F)c3)CC2)C1 (centres undefined)	-2.17%
COCCN1C(=O)c2oc3c(C)cc(C)cc3c(=O)c2C1c1cccc(O)c1 (centres undefined)	47.9% (active)
Cc1nn(-c2ccc(F)cc2)c(Cl)c1/C=C(/CCC(=O)O)c1nc2ccccc2s1	-3.19%
CCCC(O)(c1ccccc1)C(c1ccccc1)c1ccccn1 (centres undefined)	-2.63%
COc1cc(C2c3cc4c(cc3C(O)C3COC(=O)C23)OCO4)cc(OC)c1OC (centres undefined)	-1.27%
COc1ccc(C2=Nn3c(nnc3-c3ccccc3OC)SC2)cc1OC1CCCC1	-2.41%
COc1ccccc1-c1sc2ccccc2c1C#CC1(O)CCCCC1	0.068%
N#C/C(=C(/O)COc1cccc2ccccc12)c1nc2ccccc2[nH]1	-1.44%
O=C(Oc1ccccc1Cl)c1ccc(N2CCOCC2)c([N+](=O)[O-])c1	-0.07%
COc1cc(/C=N/N2CCN(c3ccccc3)CC2)ccc1OC(C)=O	4.07%
O=C(Nc1ccccc1)Oc1cccc2cccnc12	-4.21%
O=C(N/N=C1\CCSC1)c1cc(Cl)ccc1O	39.8% (active)
O=C(Nc1ccc(N2CCOCC2)cc1)c1ccc(-c2ccccc2[N+](=O)[O-])o1	-1.55%
O=C(NNC(=O)c1ccccc1O)c1ccccc1O	-3.61%
O=S(=O)(Nc1ccc2ccccc2c1)N1CCCCC1	-5.99%
CN(C)c1ccc(CSc2ccccc2)cc1	-6.85%
Fc1ccc(-c2ccc(CNCc3ccccn3)o2)cc1Cl	52.7% (active)
O=C1[C@@H](c2ccccc2)[C@@H](c2ccccc2)N1c1cccnc1	-3.46%
COc1ccc(C(=O)Nc2cccc(/C=C(/CCC(=O)O)c3nc4ccccc4s3)c2)cc1	-1.62%

Compound	inhibition
CCN1CCN(CCNC(=O)c2ccc(/C=C3/Sc4ccccc4N(Cc4cccc(C)c4)C3=O)cc2)CC1	-8.21%
COc1ccccc1NC(=O)Nc1nnc(Cc2ccc(F)cc2)s1	54% (active)
COc1cc(/C=C2/C(=O)ON=C2C)ccc1OCc1cccc(F)c1	40.4% (active)
NC(=O)C1(N2CCCC2)CCN(Cc2ccccc2)CC1	-1.05%
O=C(CSC(=S)N1CCOCC1)c1ccccc1	0.137%
COc1ccccc1C(CNC(=O)c1ccc(C)c(S(=O)(=O)N2CCCCC2)c1)N(C)C (centres undefined)	-4.72%
Cc1c(NS(=O)(=O)c2cccc(C(=O)Nc3ccc(SC(F)F)cc3)c2)c(=O)n(-c2ccccc2)n1C	-2.68%
CCCN(CCC)S(=O)(=O)c1cc2c(cc1Br)CCN2C(=O)CC	0.953%
O=C1c2oc3ccccc3c(=O)c2C(c2cccc(O)c2)N1c1ccccn1 (centres undefined)	-1.77%
Cc1cc(C)cc(OCC(=O)Nc2ccc(N3CCOCC3)cc2N2CCOCC2)c1	-3.82%
CCNC(=S)Nc1cccc(Cl)c1C	-2.42%
CC1(C)C(=O)CCC2(C)C1=CCC1C2C(=O)CC2(C)C1CCC2(O)C(=O)CO (centres undefined)	-4.84%
CC1CC(C)CN(C(=O)C2CC(=O)N(c3ccc(F)cc3)C2)C1 (centres undefined)	-2.8%
O=C(Cn1cnc2cc([N+](=O)[O-])ccc2c1=O)NC(=O)NCc1ccccc1	65.7% (active)
Cc1ccc(N=Cc2c(O)cc(C)oc2=O)c(C)c1	-1.38%
COc1cccc(C(=O)N2CCCC(CCC(=O)NCc3ccc(F)c(F)c3)C2)c1 (centres undefined)	-10.1%
O=C(Cc1ccc(S(=O)(=O)N2CCOCC2)s1)Nc1ccc(Br)c(C(F)(F)F)c1	-2.21%
O=C(c1cccnc1)N(Cc1ccccc1)C(=O)c1cccnc1	-4.97%
CC[C@@H]1CCCCc2ccccc2[C@@H](C(=O)C[C@H](O)CC(C)=O)OC1=O	1.2%
S=C(c1ccccc1)N1CCCC1	-2.69%

Compound	inhibition
CCCNC(=O)CCc1c(C)nc2c(c(C)nn2-c2ccccc2)c1C	-0.965%
CCN(CC)S(=O)(=O)c1ccc(Cl)c(C(=O)NCCN2CCOCC2)c1	34.1% (active)
CCOc1ccc(N/C(N)=N/c2nc(C)c(C)c(=O)[nH]2)cc1	42% (active)
Cn1cccc1C(=O)N1CCc2ccccc2C1	91.2% (active)
Cn1cccc1/C=C1\SC(=O)N(CC(=O)Nc2ccc(F)cc2)C1=O	-5.97%
CN(Cc1ccccc1)C(=O)COc1ccccc1	34.5% (active)
COc1ccc(CCNC(=O)c2ccc3c(c2)NC(=O)C(N2CCOCC2)S3)cc1OC (centres undefined)	-1.17%
CC(C)N(C(=O)[C@H]1C[C@H](CC(=O)NC(C)(C)C)C(=O)N2CCc3c([nH]c4ccc(Cl)cc34)[C@]12C)C(C)C	1.76%
O=[N+]([O-])c1cc(S(=O)(=O)NCCc2ccccn2)ccc1Cl	40.3% (active)
c1ccc(-c2c[nH]c(-c3ccccc3)c2)cc1	-3.72%
N#CCCN1CCN(S(=O)(=O)c2ccc(S(=O)(=O)N3CCCC3)cc2)CC1	2.13%
COc1ccccc1-c1nnc2n1N=C(c1ccc(OC(F)F)c(OCC3CC3)c1)CS2	-1.27%
Cc1ccc(OCC(=O)Nc2cccc3c2CCCC3)cc1C	1.05%
COc1ccc(/C=C/C(=O)OCC(=O)N2CCN(S(=O)(=O)c3ccc(C)cc3C)CC2)cc1OC	6.76%
O=C(Nc1ccccc1)/C(=C\c1ccco1)NC(=O)c1ccco1	-6.57%
CN(c1ccccc1)S(=O)(=O)c1cc(C(=O)N2CCN(c3ncccn3)CC2)ccc1Cl	-2.36%
O=C1OC(Oc2ccc(Br)cc2)(c2ccccc2)c2ccccc21 (centres undefined)	-1.95%
O=C(CSc1cccc[n+]1[O-])c1ccc(Cl)cc1	51.8% (active)
O=C(O)c1cnn2c(C(F)(F)F)cc(-c3ccccc3)nc12	0.025%
